NSD2 HMT inh: inhibitors of human histone methyltransferase NSD2; NSD2 peptide methylation, AlphaScreen, 120 min; O96028; AID 743445; inhibition, % at 12.5 µM; 310,000 tested, 0.54% active; in the data active = inhibition above about 50%
Target sequence (O96028 whole entry, looked up): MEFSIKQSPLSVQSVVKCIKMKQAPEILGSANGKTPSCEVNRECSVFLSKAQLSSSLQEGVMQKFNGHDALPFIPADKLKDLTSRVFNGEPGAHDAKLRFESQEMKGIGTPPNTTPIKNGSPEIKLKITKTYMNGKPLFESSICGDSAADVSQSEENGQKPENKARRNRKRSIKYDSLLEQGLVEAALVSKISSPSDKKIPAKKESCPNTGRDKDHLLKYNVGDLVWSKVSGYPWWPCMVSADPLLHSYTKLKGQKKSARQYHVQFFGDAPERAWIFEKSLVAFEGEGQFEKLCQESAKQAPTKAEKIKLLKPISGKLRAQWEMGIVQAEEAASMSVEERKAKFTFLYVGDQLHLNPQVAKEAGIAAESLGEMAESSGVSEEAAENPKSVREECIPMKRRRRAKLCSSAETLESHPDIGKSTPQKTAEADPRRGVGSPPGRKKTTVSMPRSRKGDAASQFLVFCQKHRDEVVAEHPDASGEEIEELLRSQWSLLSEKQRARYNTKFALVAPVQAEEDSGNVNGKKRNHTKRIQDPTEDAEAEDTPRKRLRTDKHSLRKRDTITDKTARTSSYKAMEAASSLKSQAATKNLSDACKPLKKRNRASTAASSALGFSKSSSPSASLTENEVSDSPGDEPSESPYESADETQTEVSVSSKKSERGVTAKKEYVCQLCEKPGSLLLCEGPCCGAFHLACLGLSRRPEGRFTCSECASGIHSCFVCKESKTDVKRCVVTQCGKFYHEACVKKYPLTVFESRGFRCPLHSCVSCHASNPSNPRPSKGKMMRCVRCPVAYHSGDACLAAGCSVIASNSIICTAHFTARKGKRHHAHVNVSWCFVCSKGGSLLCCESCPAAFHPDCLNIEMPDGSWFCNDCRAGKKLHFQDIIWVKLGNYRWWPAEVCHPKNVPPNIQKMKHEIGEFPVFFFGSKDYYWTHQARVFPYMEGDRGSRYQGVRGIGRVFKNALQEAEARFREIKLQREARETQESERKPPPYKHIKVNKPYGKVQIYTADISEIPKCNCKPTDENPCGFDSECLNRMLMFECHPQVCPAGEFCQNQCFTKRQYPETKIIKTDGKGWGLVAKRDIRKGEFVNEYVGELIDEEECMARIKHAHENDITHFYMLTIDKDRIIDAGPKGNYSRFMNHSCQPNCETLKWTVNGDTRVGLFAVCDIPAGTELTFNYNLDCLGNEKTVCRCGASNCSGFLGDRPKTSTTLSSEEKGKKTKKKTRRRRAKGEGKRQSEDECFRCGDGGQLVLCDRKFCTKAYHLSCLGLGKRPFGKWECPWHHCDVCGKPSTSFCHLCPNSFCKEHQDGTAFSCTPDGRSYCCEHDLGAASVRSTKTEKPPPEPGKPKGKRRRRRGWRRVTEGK
Shn3 inh set2: inhibitors of Schnurri-3 3'UTR reporter in osteoblasts. Clone20 osteoblast Shn3 3'UTR firefly luciferase, 24 h. inhibition, % at 12.5 µM. 360,000 tested, 0.52% active;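 active = mean inhibition of at least 75% with every replicate also reaching 75%; inconclusive = mean inhibition at least 75% but some replicate below; inactive = mean inhibition below 75%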;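 also: 0% = median of neutral control wells and 100% = pilot-screen positive control compound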
EBV LMP1 NFkB: reduces LMP1-driven NF-kappaB luciferase signal; LMP1-induced NF-kappaB luciferase reporter cells, luminescence; inhibition, % at 12.5 µM; 350,000 tested, 0.69% active; in the data active = inhibition above about 41%; inconclusive = no clear call, values can overlap the other calls;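 also: 0% = neutral control wells and 100% = reference inhibitor control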
Glyco luc inh: N-linked glycosylation inhibition | D54 ERlucT glycosylation luciferase reporter, 24 h; percent of 100 nM tunicamycin response | reporter increase, % at 12.5 µM | 360,000 tested, 0.23% active;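 active = mean luciferase reporter signal, scaled so untreated is 0 and the glycosylation-blocking control 100, at or above a set limit in every replicate; inconclusive = mean reaches the limit but not every replicate does; inactive = mean below the limit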;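 also: luciferase carries N-glycosylation sites so blocking glycosylation raises the light; 0% = median of neutral control wells and 100% = median of 100 nM tunicamycin wells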
HIV Env fusion: blocks HIV Env-driven cell-cell fusion | HeLa-JRFL Env/CEM21 cell fusion, luciferase | inhibition, % at 12.3 µM | 360,000 tested, 1.1% active | AID 651610;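 active = mean replicate inhibition score of at least 50 and every replicate individually at or above 50; inconclusive = only one of the two criteria met; inactive = mean below 50 and not all replicates reaching 50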;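 also: 0% = plate neutral controls and 100% = maraviroc near 300 nM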
PAX8 reporter: lowers PAX8-driven luciferase in RMG-I cells | RMG-I TPO-luciferase reporter, SteadyGlo, 24 h | inhibition, % at 12.6 µM | 360,000 tested, 1.2% active | AID 652154;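 active = mean replicate inhibition at least 60% with every replicate also reaching 60%; inconclusive = only one of the two criteria is met; inactive = mean below 60% and not all replicates reaching 60%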;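 also: luciferase light reporting Pax8 driven TPO promoter activity; plate controls were median of neutral control wells for no effect and mitoxantrone controls for full effect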
Alpha artifact: AlphaScreen assay artifact in NSD2 counter-screen; AC35, µM (doses to about 10 µM), for the others: top-dose activity change, negative = signal loss; 1,500 tested, 9.4% active; AlphaScreen artifact counterscreen, preloaded methylated H4 peptide; shares compounds with NSD2 HMT inh; AID 1053174; call rule not given here
The depositor's hits bear a star; ? = inconclusive; nt = no result given; [ ] = another dose, or the depositor's remark. This is a sample that favours compounds with a hit; in the whole collection about 2.8% have one here.

SMILES	NSD2 HMT inh	Shn3 inh set2	EBV LMP1 NFkB	Glyco luc inh	HIV Env fusion	PAX8 reporter	Alpha artifact
CCc1ccc(S(=O)(=O)Nc2cc(SCC(=O)O)c(O)c3ccccc23)cc1	112.5*	4.3	2.7	6.5	9.0	22.7	-9.7%
COc1ccccc1NS(=O)(=O)c1cccc(C(=O)N/N=C/c2ccc3c(c2)OCCO3)c1	0.0	68.9	5.5	-0.2	-14.6	-27.8	nt
CC(C)NC(=O)N1C[C@@H]2[C@H](c3ccccc31)[C@@H](CO)N2C(=O)c1ccccc1	nt	nt	nt	nt	nt	5.2	nt
CCC(=O)Nc1c(C#N)c2nc3ccccc3nc2n1-c1ccccc1C	16.0	6.6	0.2	0.0	?	nt	nt
CCC(=O)N1[C@H](CN(CC)C(C)=O)[C@@H](c2ccc(-c3cccnc3)cc2)[C@@H]1CO	nt	nt	nt	nt	nt	1.7	nt
COC(=O)c1ccc(/C=N/N2CCN(Cc3ccccc3)CC2)cc1	51.6*	-8.1	6.6	2.1	nt	nt	-6.3%
COc1ccc(NC(=O)COc2ccccc2)c(OC)c1	2.0	-100.9	-11.0	-0.2	-99.9	-39.6	nt
O=C(NC1=C(NC2CCS(=O)(=O)C2)C(=O)c2ccccc2C1=O)c1ccccc1 (stereo not drawn)	109.0*	61.1	-19.6	5.2	56.6*	95.6*	-1.4%
O=C(C[C@H]1CC[C@@H]2[C@H](COC[C@@H](O)CN2CCc2ccccc2)O1)NCc1ccccc1	nt	nt	nt	nt	0.4[16.7 µM]	-13.7	nt
N#C/C(=C\c1ccc(-c2ccc(C(=O)O)cc2)o1)C(=O)NCC1CCCO1 (stereo not drawn)	54.4*	-38.6	-10.4	0.2	nt	nt	-4.4%
CNC[C@H](O)c1cccc(O)c1	nt	-47.5	-31.6	1.1	26.8	3.6	nt
O=C(CN1CCC(C(=O)c2ccc3c(c2)OCCO3)CC1)NCc1ccccc1	64.6*	15.5	9.6	-2.4	6.3	11.7	0.6%
COCCCNC(=S)Nc1cccc2ncccc12	86.1*	-18.6	4.6	5.2	6.6	12.4	-1.0%
O=C(Nc1ccccc1)N1CCCCN2[C@@H](CO)[C@H](c3ccc(C#CC4CC4)cc3)[C@@H]2C1	nt	nt	nt	nt	nt	-10.4	nt
COc1ccc(Cc2nnc(NC(=O)C3CC(=O)N(c4ccc(OC)cc4)C3)s2)cc1 (stereo not drawn)	72.6*	1.9	-1.0	-1.4	0.0	8.1	-1.5%
CO[C@@H]1CN(C)C(=O)c2cc(NS(=O)(=O)c3cccc(F)c3)ccc2OC[C@@H](C)NC[C@H]1C	nt	nt	nt	nt	-13.8[16.7 µM]	-0.7	nt
Cc1ccc(S(=O)(=O)N(C)C[C@H]2Oc3c(NC(=O)c4ccc(-c5nccs5)cc4)cccc3C(=O)N([C@H](C)CO)C[C@@H]2C)cc1	nt	nt	nt	nt	0.1[16.7 µM]	-15.3	nt
CCOC(=O)c1c(C#N)c(SCC(=O)Nc2ccc(OC)cc2)nc2c1CN(CC)CC2	69.6*	-14.9	7.9	-0.3	nt	nt	-3.1%
CCOc1ccccc1NC(=O)CSc1nc2nc(-c3cccs3)cc(C(F)(F)F)c2c(=O)[nH]1	84.3*	1.2	0.0	1.1	-0.9	-14.0	-1.2%
Cc1[nH][nH]c(=O)c1C(c1c(C)[nH][nH]c1=O)c1cn(C)c2ccccc12	51.4*	18.0	6.9	10.4	-43.7	1.4	-3.1%
CN1CCN(c2ccc(NC(=O)COc3ccc4ccccc4c3)cc2)CC1	124.5*	9.5	5.1	-5.8	-1.8	-59.5	-1.2%
O=C(c1coc(=O)c(Br)c1)N1CCOCC1	140.6*	-7.7	-5.4	-0.4	nt	nt	-7.9%
COc1ccc(CN(C)C[C@H]2Oc3ccc(NC(=O)Nc4c(C)noc4C)cc3CC(=O)N([C@@H](C)CO)C[C@@H]2C)cc1	nt	nt	nt	nt	nt	-1.8	nt
Cc1cccc(C)c1NC(=S)N(CCCN1CCN(C)CC1)Cc1cccs1	74.7*	-4.4	2.6	2.3	-4.4	5.9	-6.9%
COc1ccc(-c2csc(N(CC3CCCO3)C(=O)c3ccccc3)n2)cc1 (stereo not drawn)	3.1	10.5	5.9	-5.7	22.7	17.9	nt
SMILES	NSD2 HMT inh	Shn3 inh set2	EBV LMP1 NFkB	Glyco luc inh	HIV Env fusion	PAX8 reporter	Alpha artifact
Nc1ccc(N(CCO)CCO)cc1	117.1*	3.2	5.0	2.2	-2.0	-2.9	-3.6%
O=C(CCS(=O)(=O)c1ccccc1)Nc1ccccn1	1.0	5.9	2.5	2.8	-6.8	-21.5	nt
O=C(C[C@@H]1C[C@@H]2c3cc(NS(=O)(=O)c4ccc(F)cc4)ccc3O[C@@H]2[C@H](CO)O1)NCc1cccc(F)c1	nt	nt	nt	nt	-2.1[16.7 µM]	0.2	nt
Cc1ccc(NC(=S)N2CCC(NC(=O)c3cccc(F)c3)CC2)cc1	88.7*	-0.6	8.3	0.9	8.4	-13.3	2.4%
CO[C@H](CN(C)S(=O)(=O)c1cccc(Cl)c1)[C@H](C)CN([C@H](C)CO)S(=O)(=O)c1ccc(Cl)cc1	nt	nt	nt	nt	45.1[16.7 µM]	18.1	nt
Cc1ccc(S(=O)(=O)N[C@H]2CC[C@@H](CCNS(=O)(=O)Cc3ccccc3)O[C@@H]2CO)cc1	nt	nt	nt	nt	4.8[16.7 µM]	13.5	nt
[O-][n+]1cccc2c(Br)cc(Br)c(O)c21	60.8*	8.1	-4.5	3.8	-38.2	2.5	-4.6%
CCS(=O)(=O)Nc1ccc2c(c1)C(=O)N(C)C[C@H](OC)[C@@H](C)CN(C(=O)C1CCC1)[C@@H](C)CO2	nt	nt	nt	nt	0.6[16.7 µM]	-12.4	nt
O=C1C(C=NCc2ccncc2)=C(O)c2ccccc21	-0.8	15.9	0.6	0.6	nt	nt	nt
CSc1nc(N)nc(N(C)C)n1	60.7*	-7.7	16.4	2.0	-171.6	-5.5	0.9%
C[C@@H]1CN([C@H](C)CO)C(=O)Cc2cc(NC(=O)Nc3ccc(C(F)(F)F)cc3)ccc2O[C@H]1CN(C)S(=O)(=O)c1cccs1	nt	nt	nt	nt	13.8[16.7 µM]	-18.5	nt
COc1ccc(C)cc1S(=O)(=O)Nc1ccccc1C	69.2*	-5.7	-0.2	-0.4	nt	nt	1.1%
Cc1ccc(S(=O)(=O)N(C)C[C@@H]2Oc3ccc(NC(=O)CCN4CCOCC4)cc3C(=O)N([C@@H](C)CO)C[C@@H]2C)cc1	nt	nt	nt	nt	nt	1.5	nt
O=C(O)CN1C(=O)/C(=C/C=C/c2ccccc2)SC1=S	7.9	-31.4	3.2	-0.8	0.6	-26.2	nt
Cc1cccc(COC[C@H](Cc2ccccc2)N2CCN(C(=O)c3cccc(C)c3)CCC2=O)c1	nt	nt	nt	nt	20.6	0.8	nt
CC(C)=CCC1=C(OCC(=O)O)C(=O)c2ccccc2C1=O	127.0*	-4.5	-0.9	4.5	-9.7	0.9	-1.9%
COc1ccccc1N1CCN(S(=O)(=O)CCNC(=O)c2ccc(Br)o2)CC1	75.6*	4.7	-2.1	0.9	-7.9	15.2	-0.7%
O=C(CCCSc1nc2ccccc2[nH]1)N1CCN(c2ccccc2)CC1	-1.8	-4.0	-2.7	-1.1	30.1	nt	nt
CCNC(=O)C1CCCN(C(=O)c2ccccc2OC(F)(F)F)CC1 (stereo not drawn)	60.3*	-8.3	nt	0.6	nt	1.3	-3.3%
CCOc1ccc(NC(=S)N2CCC(NC(=O)C3CCCCC3)CC2)cc1	57.1*	16.9	2.2	-1.0	-4.4	-7.2	3.2%

Source: PubChem (Broad Institute)
